The nature of assay [1]: qHTS profiling for inhibitors of Plasmodium falciparum proliferation (AID 504749).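 For activity, negative = inhibition: 0% = DMSO vehicle and full inhibition = artemisinin control.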 For all read-outs here: nearly all actives have a fitted effect of over 60% in size. As to conditions: P. falciparum in erythrocytes, SYBR Green DNA, 72 h; for activity, negative = inhibition: at 28.7 µM (top of the series). In a few lines:
(§1)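 P. falciparum-infected erythrocytes (0.3% parasitemia, 2.5% hematocrit final) were exposed to compounds for 72 h at 37 C in 5% CO2, then lysed with SYBR Green buffer overnight at room temperature; parasite DNA fluorescence was normalized to artemisinin and DMSO controls.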
For orientation: In qHTS, concentration-response curves come from the screen itself.

In a further assay the test system is 3D7. The assay is described as above. As to conditions: P. falciparum in erythrocytes, SYBR Green DNA, 72 h; series mostly up to 28.7 µM. Summed up: as §1
Another assay deals with 7G8. The description is as above. As to conditions: P. falciparum in erythrocytes, SYBR Green DNA, 72 h; series mostly up to 28.7 µM. In a few lines: as §1
The next assay has as its system AA1029. Described as above. As to conditions: P. falciparum in erythrocytes, SYBR Green DNA, 72 h; series mostly up to 28.7 µM. In a few lines: as §1
A further assay has as its system AS120. The description is as above. To be noted: P. falciparum in erythrocytes, SYBR Green DNA, 72 h; series mostly up to 28.7 µM. Summed up:
as §1

The subject of a further assay is ATS189. The assay is described as above. As to conditions: P. falciparum in erythrocytes, SYBR Green DNA, 72 h; series mostly up to 28.7 µM. Summed up:
as §1

Another assay concerns ATS95. Described as above. As to conditions: P. falciparum in erythrocytes, SYBR Green DNA, 72 h; series mostly up to 28.7 µM. In a few lines:
as §1

In the next assay the test system is C2A. Described as above. As to conditions: P. falciparum in erythrocytes, SYBR Green DNA, 72 h; series mostly up to 28.7 µM. Summed up:
as §1

The next assay has as its system CP185. Described as above. To be noted: P. falciparum in erythrocytes, SYBR Green DNA, 72 h; series mostly up to 28.7 µM. Summed up:
as §1

Another assay deals with CP191. The description is as above. To be noted: P. falciparum in erythrocytes, SYBR Green DNA, 72 h; series mostly up to 28.7 µM. Summed up: as §1
Another assay concerns CP192. Described as above. To be noted: P. falciparum in erythrocytes, SYBR Green DNA, 72 h; series mostly up to 28.7 µM. In a few lines: as §1
A further assay relates to CP194. The assay is described as above. As to conditions: P. falciparum in erythrocytes, SYBR Green DNA, 72 h; series mostly up to 28.7 µM. In a few lines:
as §1

Another assay has as its system CP201. Described as above. As to conditions: P. falciparum in erythrocytes, SYBR Green DNA, 72 h; series mostly up to 28.7 µM. Summed up: as §1
For another assay, the system named is CP203. The assay is described as above. To be noted: P. falciparum in erythrocytes, SYBR Green DNA, 72 h; series mostly up to 28.7 µM. Summed up:
as §1

A further assay concerns CP211. The description is as above. To be noted: P. falciparum in erythrocytes, SYBR Green DNA, 72 h; series mostly up to 28.7 µM. In a few lines: as §1
Another assay relates to CP215. The assay is described as above. As to conditions: P. falciparum in erythrocytes, SYBR Green DNA, 72 h; series mostly up to 28.7 µM. In a few lines:
as §1

The next assay has as its system CP217. Described as above. As to conditions: P. falciparum in erythrocytes, SYBR Green DNA, 72 h; series mostly up to 28.7 µM. Summed up:
as §1

For the next assay, the system named is CP237. The assay is described as above. To be noted: P. falciparum in erythrocytes, SYBR Green DNA, 72 h; series mostly up to 28.7 µM. Summed up: as §1
In the next assay the test system is CP238. The assay is described as above. To be noted: P. falciparum in erythrocytes, SYBR Green DNA, 72 h; series mostly up to 28.7 µM. Summed up: as §1

This is an account of results in PubChem BioAssay (NCATS).

Records with an inconclusive call do not appear. Unmarked numbers belong to inactive results. The source made the active and inactive calls. Calls come from the whole dose curve; as a rule, active = well fitted inhibition curve with a large enough effect; inconclusive = small, poorly fitted or top-dose-only effect; inactive = flat fitted curve, though single readings scatter.
Potency is the fitted concentration of half-maximal effect.

Take `CCCCCCCCNC(C)C(O)c1ccc(SC(C)C)cc1` (stereo not given): the Potency in assay [1] (parasite line A) is 1260 nM (active); in assay [1] (parasite line B) it was 562 nM (active); in the assay with 3D7 it was 794 nM (active); in the assay on 7G8 it was 100 nM (active); with AA1029 it was 1000 nM (active); in the assay with AS120, 891 nM (active). For the same compound, the Potency in the assay on ATS189 is 631 nM (active); with ATS95, 1260 nM (active); in the assay with C2A, 891 nM (active); in the assay on CP185 it was 891 nM (active); in the assay with CP191, 794 nM (active); with CP192, 2130 nM (active). Further, the Potency was 1900 nM (active) in the assay with CP194; 3790 nM (active) with CP201; 1690 nM (active) in the assay with CP203; 3380 nM (active) in the assay with CP211; 1690 nM (active) in the assay with CP215; 708 nM (active) in the assay with CP217. Besides, the Potency with CP237 and in the assay on CP238 was 794 nM (active) in each case.

Take `CC(=O)Nc1ccc(OC(=O)c2ccccc2OC(C)=O)cc1`: the activity, negative = inhibition is -24.5% in assay [1] (parasite line A) and 5.15% in [1] (parasite line B). Also, the Potency entry with 3D7, in the assay on 7G8, in the assay on AA1029, in the assay on AS120, with ATS189 and in the assay on ATS95 was “inactive” throughout. The Potency result in the assay with C2A, in the assay on CP185, in the assay with CP191, in the assay on CP192, in the assay on CP194 and in the assay with CP201 was “inactive” each time. Also, the Potency entry in the assay with CP203, in the assay with CP211, with CP215, with CP217, with CP237 and with CP238 was “inactive” throughout.

Regarding `Cc1nc(-c2ccc(Cl)cc2)oc1COC(C)(C)C(=O)O`, the activity, negative = inhibition was 9.36% in [1] (parasite line A) and 9.87% in assay [1] (parasite line B). The Potency entry with 3D7, in the assay with 7G8, with AA1029, in the assay on AS120, in the assay with ATS189 and in the assay on ATS95 was “inactive” in each case. The Potency result with C2A, in the assay on CP185, in the assay with CP191, in the assay with CP192, with CP194 and with CP201 was “inactive” throughout. The Potency result with CP203, with CP211, in the assay with CP215, in the assay on CP217, in the assay on CP237 and with CP238 was “inactive” in each case.

Regarding `Cc1ccccc1OCC(O)CO` (stereo not given), the figures for the activity, negative = inhibition in assay [1] (parasite line A) and in assay [1] (parasite line B) were 13.7% and 2.74%, respectively. Also, the Potency result in the assay with 3D7, in the assay with 7G8, in the assay with AA1029, with AS120, in the assay on ATS189 and with ATS95 was “inactive” each time. Also, the Potency entry in the assay with C2A, with CP185, with CP191, in the assay with CP192, with CP194 and in the assay on CP201 was “inactive” in each case. Besides, the Potency result with CP203, with CP211, in the assay with CP215, in the assay on CP217, in the assay on CP237 and with CP238 was “inactive” in each case.

As for `Cc1ccc(S(=O)(=O)NC(=O)NC2CCCC2)cc1`, the activity, negative = inhibition in assay [1] (parasite line A) is 11.1%; in [1] (parasite line B), 9.92%. Also, the Potency result in the assay on 3D7, in the assay with 7G8, in the assay with AA1029, in the assay with AS120, in the assay on ATS189 and with ATS95 was “inactive” in each case. Further, the Potency result in the assay with C2A, in the assay on CP185, in the assay with CP191, in the assay with CP192, with CP194 and with CP201 was “inactive” in each case. Besides, the Potency result in the assay with CP203, in the assay on CP211, in the assay with CP215, in the assay on CP217, with CP237 and in the assay with CP238 was “inactive” throughout.

In the case of `O=S(=O)(O)c1ccc(O)cc1`, the activity, negative = inhibition in assay [1] (parasite line A) is 4.42%; in assay [1] (parasite line B), -3.84%. For the same compound, the Potency result in the assay with 3D7, in the assay with 7G8, in the assay with AA1029, in the assay on AS120, in the assay with ATS189 and in the assay with ATS95 was “inactive” in each case. In addition, the Potency result in the assay on C2A, with CP185, in the assay with CP191, in the assay on CP192, in the assay on CP194 and in the assay with CP201 was “inactive” in each case. The Potency result in the assay with CP203, in the assay on CP211, in the assay with CP215, in the assay on CP217, in the assay with CP237 and in the assay on CP238 was “inactive” throughout.
